Assay outcomes as filed in PubChem.
Hits are enriched below; roughly 2.5% of the tested compounds scored in any of these assays.
AI-2 QS mod: Vibrio harveyi AI-2 quorum sensing modulation | Vibrio harveyi JMH597 AI-2 luminescence/OD600 ratio, 9 h; active compounds read low; strain lacks LuxN and CqsS sensors; 0 = neutral-control median | activity change, % at 7.5 µM | actives 0.4% (n = 300,000) | AID 2094; in the data active = activity change below about -75%, passing the limit was not always enough; inconclusive = no clear call, values can overlap the other calls;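 note: luminescence divided by OD600 gain over 9 h not by final OD600 alone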
Mot1-301 SUMO: SUMOylation pathway inhibition by Mot1-301 growth rescue; S. cerevisiae Mot1-301 growth rescue, ATP luminescence, 38.5C; percent above DMSO median, 100 means doubled; growth rescue, % at 18.8 µM; actives 1% (n = 320,000); AID 2716;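 active = every valid replicate shows activation above 250% relative to neutral control wells; inactive = the rest, any valid replicate at or below 250%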;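 note: OY570 slx delta 5 strain wells were the positive control but not used for scaling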
Efflux pump inh: blocks antifungal efflux pumps in multiplex yeast assay; S. cerevisiae Candida pump triplex, Nile Red efflux; inhibition, % at 10 µM; actives 0.44% (n = 330,000); AID 485275;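 active = plate passing quality check with inhibition over a set limit, or well fluorescence over plate mean plus 4 SD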;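 note: Nile Red retained in pooled yeast measured as flow cytometry median fluorescence; 0% = buffer negative control and 100% = Enniatin B positive control; higher means more Nile Red kept so more efflux inhibition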
V-ATPase pH: alters yeast V-ATPase proton transport; S. cerevisiae, pHLuorin cytosolic pH fluorescence; response, % at 10 µM; actives 0.37% (n = 350,000); in the data active = response mostly above about 7.3%, no sharp cut-off; inactive = mostly below about 5.4%; note: actives read high
ATG4B inh: blocks human ATG4B protease cleavage of LC3 substrate. Q9Y4P1. ATG4B cleavage of LC3-PLA2, NBD-HPC fluorescence, 1 h. inhibition, % at 8.33 µM. actives 0.51% (n = 340,000). AID 504462; in the data active = inhibition above about 40%
Target sequence (Q9Y4P1 whole entry, looked up): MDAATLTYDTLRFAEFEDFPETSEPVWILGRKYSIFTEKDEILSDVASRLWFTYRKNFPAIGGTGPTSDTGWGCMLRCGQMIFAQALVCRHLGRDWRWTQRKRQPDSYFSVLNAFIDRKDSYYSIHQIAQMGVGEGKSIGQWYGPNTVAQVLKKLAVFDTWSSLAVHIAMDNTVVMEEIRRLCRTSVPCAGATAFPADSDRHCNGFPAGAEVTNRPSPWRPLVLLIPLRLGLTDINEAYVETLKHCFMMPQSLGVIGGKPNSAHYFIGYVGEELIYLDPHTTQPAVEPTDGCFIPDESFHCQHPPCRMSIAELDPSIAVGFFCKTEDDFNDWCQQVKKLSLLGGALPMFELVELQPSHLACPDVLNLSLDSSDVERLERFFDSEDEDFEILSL
JMH597 growth: retest: blocks Vibrio harveyi JMH597 growth; shares compounds with AI-2 QS mod; OD600 absorbance, 9 h; lacks LuxN and CqsS sensors; growth inhibition, % at 7.5 µM; actives 1% (n = 750);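 active = every replicate shows growth inhibition above 50%; inconclusive = at least half, but not all, replicates pass that cutoff; inactive = fewer than half of replicates pass it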
BB721 const-QS lum: retest counter-screen: BB721 constitutive quorum sensing luminescence decrease; shares compounds with AI-2 QS mod; Vibrio harveyi BB721 luminescence, 9 h; inhibition, % at 7.5 µM; actives 95% (n = 750); AID 2727;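 active = inhibition above about 80% in every replicate, not just on average, limit read from the data; inconclusive = at least half of replicates past the limit, but not all; inactive = fewer than half of replicates past the limit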
BB721 growth: retest: blocks Vibrio harveyi BB721 growth; shares compounds with AI-2 QS mod; OD600 absorbance, 9 h; growth inhibition, % at 7.5 µM; actives 3% (n = 750);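 active = every replicate shows growth inhibition above 50%; inconclusive = at least half but not all replicates above 50% inhibition; inactive = under half of replicates above 50% inhibition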
AI-2 QS JMH597: Vibrio harveyi AI-2 signaling luminescence modulation – JMH597 strain, confirmation; AID 2736; shares compounds with AI-2 QS mod; inhibition, % at 7.5 µM; actives 97% (n = 750); Vibrio harveyi JMH597 AI-2 quorum sensing luminescence, 9 h; luxN and CqsS knockout, AI-2 only;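 active = every replicate shows more than 75% inhibition of signal versus neutral control wells; inconclusive = half to three quarters of replicates exceed 75% inhibition; inactive = fewer than half of replicates exceed 75% inhibition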
Active calls of the source: *; u = inconclusive; x = no result given.

SMILES | AI-2 QS mod | Mot1-301 SUMO | Efflux pump inh | V-ATPase pH | ATG4B inh | JMH597 growth | BB721 const-QS lum | BB721 growth | AI-2 QS JMH597
CCCC1(c2ccccc2)NC(=O)N(CC(=O)NCc2ccc(C)cc2)C1=O (stereo not given) | -91* | -9 | 0 | 3 | 0 | -6 | 89* | -13 | 94*
Cc1ccc2c(Cl)c(C(=O)NCC(c3ccco3)N3CCCC3)sc2c1 (stereo not given) | 20 | 4 | 0 | 2 | -4 | x | x | x | x
O=C(/C=C/c1ccccc1Cl)Nn1cnc2ccccc2c1=O | -78* | 28 | 0 | 5 | 4 | 19 | 96* | 0 | 98*
CCCC1(c2ccccc2)NC(=O)N(CC(=O)NCc2ccc(OC)cc2)C1=O (stereo not given) | -86* | 1 | 0 | 4 | 2 | -18 | 86* | -4 | 91*
CCOc1ccc(N(CC(=O)Nc2ccccc2C(=O)N2CCCC2)S(C)(=O)=O)cc1 | 19 | -18 | 0 | 1 | 0 | x | x | x | x
Nc1ccccc1S(=O)(=O)NCCCCc1ccccc1 | -89* | 468 | 0 | 2 | -2 | -4 | 95* | 5 | 96*
O=C(NNc1nc(-c2ccc(Br)cc2)cs1)c1ccco1 | -85* | 8 | 0 | 5 | -1 | 63* | 95* | 69* | 97*
C=CCn1c(SCCOc2ccccc2)nnc1C(C)NC(=O)c1ccccc1 (stereo not given) | 29 | -19 | 0 | 1 | -4 | x | x | x | x
CC(COc1ccc(C(C)C)cc1)NC(=O)c1ccc(Br)o1 (stereo not given) | -83* | 19 | -3 | -2 | x | -16 | 88* | 3 | 93*
CN(CC(=O)Nc1ccc(Cl)c(C(F)(F)F)c1)C(=O)c1cccs1 | -89* | -10 | 0 | 0 | -1 | 24 | 98* | 25 | 98*
O=C(CN1C(=O)NC2(CCOc3ccccc32)C1=O)Nc1cccc(Cl)c1 (stereo not given) | -93* | 4 | 0 | -2 | -10 | -5 | 96* | -8 | 98*
O=C(CCCn1nnc(-c2cccnc2)n1)c1ccc(F)cc1 | -80* | 40 | 0 | 4 | -4 | 0 | 92* | -11 | 95*
Nc1nc(-c2ccc(F)cc2)cc(C(F)(F)F)n1 | 3 | 503 | 0 | 7 | 12 | x | x | x | x
CCc1cccc(OCC(=O)Nc2ccc(S(=O)(=O)N3CCCC3)cc2)c1 | -90* | -1 | 0 | -2 | -14 | 43 | 97* | u | 98*
S=C(NCc1ccc(Cl)cc1)Nc1ccccc1 | -63 | 17 | 0 | 0 | 14 | x | x | x | x
COc1cc(NC(=O)Cn2nnc(-c3ccccc3N)n2)cc(OC)c1 | -89* | 5 | 0 | 5 | -31 | 20 | 98* | 19 | 98*
O=C(COc1cccc(C(F)(F)F)c1)Nc1ccc2[nH]ncc2c1 | -79* | 0 | 0 | 0 | -1 | 11 | 87* | 2 | 91*
Cc1cccc(OCc2cc(-c3ccccc3)no2)c1C | -96* | 3 | 0 | 1 | 10 | 25 | 99* | 33 | 99*
CCOc1ccc(S(=O)(=O)NN2Cc3ccccc3C2=N)cc1 | 21 | 2 | 0 | 2 | -3 | x | x | x | x
CC12CN(S(=O)(=O)c3ccccc3)CC(C)(CN(S(=O)(=O)c3ccccc3)C1)C2 | 3 | -13 | 0 | -1 | 2 | x | x | x | x
COc1ccc(CNC(=S)Nc2ccc(F)c(Cl)c2)cc1 | -84* | -12 | 0 | -1 | 20 | 8 | 92* | 21 | 92*
CCn1c(N2CCN(C(=S)Nc3ccc(OC)cc3)CC2)nc2ccccc21 | 41 | -15 | 0 | 6 | -4 | x | x | x | x
O=C(C1COc2ccccc2O1)N1CCN(c2nc3ccccc3s2)CC1 (stereo not given) | 6 | 3 | 0 | 2 | -9 | x | x | x | x
Fc1ccc(CSc2nnc(-c3cccnc3)o2)cc1 | -93* | -28 | 0 | -3 | 5 | 19 | 98* | 5 | 99*
Cn1nc([N+](=O)[O-])c(C(C#N)c2ccccn2)c(Cl)c1=O (stereo not given) | 46 | 9 | 0 | 1 | -4 | x | x | x | x
SMILES | AI-2 QS mod | Mot1-301 SUMO | Efflux pump inh | V-ATPase pH | ATG4B inh | JMH597 growth | BB721 const-QS lum | BB721 growth | AI-2 QS JMH597
C=CCN(CC(=O)Nc1cccnc1)S(=O)(=O)c1ccc(Cl)cc1 | x | 8 | 0 | -5 | 5 | x | x | x | x
Cc1cccc(OCC(=O)Nc2ccc(S(=O)(=O)N3CCCC3)cc2)c1 | -97* | 3 | 0 | 1 | 0 | 9 | 99* | -3 | 100*
Nc1ccn(CC(=O)N[C@H](CO)Cc2c[nH]c3ccccc23)c(=O)n1 | x | -2 | 0 | -2 | -4 | x | x | x | x
Cc1cc(-c2nnc(SCC(=O)Nc3ccccc3C(F)(F)F)o2)c(C)n1-c1ccccc1 | 26 | -1 | 0 | 0 | -13 | x | x | x | x
O=C(COc1ccc(Br)cc1)Nc1ccc(S(=O)(=O)Nc2ccccn2)cc1 | -87* | 3 | -6 | -1 | -11 | 12 | 94* | -21 | 98*
Cc1ccc(S(=O)(=O)/N=C2/NC(=O)/C(=C/c3ccc(Br)o3)S2)cc1 | 68 | 53 | 0 | -1 | 39 | x | x | x | x
CC(=O)c1cccc(NC(=O)CSC(=O)c2ccccc2)c1 | -87* | -7 | 0 | -2 | -8 | 11 | 95* | 0 | 97*
COC(=O)c1ccc(NC(=O)c2ccc(NC(=O)c3ccco3)cc2)cc1 | 31 | 149 | 11* | 0 | -6 | x | x | x | x
COc1cc(NC(=S)NC(=O)c2ccco2)ccc1NC(=O)C(C)C | 27 | 200 | 0 | 7 | -6 | x | x | x | x
O=C(/C=C/c1ccccc1[N+](=O)[O-])NCc1ccc(Cl)cc1 | u | -9 | 0 | -4 | 9 | -4 | 91* | 10 | 93*
CCNc1ccc(C(=O)OCC(=O)NCCN2C(=O)CSC2=O)cc1[N+](=O)[O-] | 30 | 11 | 0 | 9 | -11 | x | x | x | x
